# Source: PubChem BioAssay AID1233 (SRMLSC, 2008)
# Measured potencies and affinities stand elsewhere. Activity calls are given as the source filed them.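 The calls were made as follows: active = a dose-response curve fit returns a half-maximal inhibitory concentration, extrapolated values included; inactive = the fit returns no such concentration.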
# Target: HMG-CoA reductase [Enterococcus faecalis] (UniProt Q9FD70)
# Assay: inhibitors of E. faecalis class II HMGR, confirmation, biochemical, Enterococcus faecalis (AID 1233)
# Conditions: purified E. faecalis HMGR, NADPH absorbance 340 nm kinetics; series mostly up to 100 µM
row,SMILES,outcome
1,CCN(CC)c1ccc(-c2n[nH]c(=S)n2-c2ccccc2C)cc1,inactive
2,CCCn1c(SCC(=O)N2CC(=O)Nc3ccccc32)nc2ccccc21,inactive
3,CCCCOC(=O)c1nc[nH]c1C(=O)OCCCC,inactive
4,COc1cccc(C(=O)CN2C3=NCCCN3c3ccccc32)c1,inactive
5,O=C(NCC1CCCO1)C(c1cccs1)N(Cc1cccs1)C(=O)Cn1nnc(-c2cccs2)n1 (stereo not drawn),inactive
6,O=c1c(OC2OC(CO)C(O)C(O)C2O)c(-c2ccc(O)c(O)c2)oc2cc(O)cc(O)c12 (stereo not drawn),inactive
7,Fc1ccccc1Cn1cnc(NC(=S)NCCc2ccccc2)n1,inactive
8,O=C(Cn1cccc1C(=O)c1ccccc1)NCc1ccco1,inactive
9,Cc1ccc(-c2cc(C(=O)O)n(-c3ccc(S(N)(=O)=O)cc3)n2)cc1,inactive
10,COc1ccccc1N1CCN(CC(=O)c2c(N)n(C)c(=O)n(C)c2=O)CC1,inactive
11,CC1CN(C(=O)c2cccc(S(=O)(=O)Nc3ccc(Cl)cc3)c2)CC(C)O1 (stereo not drawn),inactive
12,CCOC(=O)c1c(NC(=O)CSc2nnc(C)s2)sc2c1CCC(CC)C2 (stereo not drawn),inactive
13,Cn1c(CN2CCCC2)c(C#N)c2ccccc21,inactive
14,COc1ccc(Cc2noc(-c3ccccc3)n2)cc1OC,inactive
15,O=[N+]([O-])/C(=C\Nc1ccccc1Cl)S(=O)(=O)c1ccccc1,inactive
16,CC1CCCC(NC(=O)CN(C)S(=O)(=O)c2cnc[nH]2)C1C (stereo not drawn),inactive
17,CCOc1ccc(/C(O)=C2/C(=O)C(=O)N(CC3CCCO3)C2c2ccco2)cc1 (stereo not drawn),inactive
18,CCOC(=O)C1(O)CC(C)=NN1C(=O)c1cccc(Br)c1 (stereo not drawn),inactive
